This is an account of results in PubChem BioAssay.

Active and inactive are the calls of the source. Unless noted, no rule for the calls is given here.

Assay [1] is described as follows: HepG2 liver cancer cell viability effects, profiling panel, resazurin fluorescence, 24 h, PK04 Diversity Set (AID 1172). Also: test concentration not given here. The note with it: higher = more signal. On the technique in general: The colour change of resazurin is a common sign of viable cells or microbes.
The nature of assay [2]: basal S. cerevisiae growth modulation, no modifier, primary screen, OD600, strain BY4716, 24 h, basal condition (AID 1173). The note with it: OD600, 24 h, higher = more signal, called active from +8 up or from −8 down.
A short description of assay [3]: MM1S myeloma cell viability, profiling panel, resazurin fluorescence, basal, 24 h, PK04 Diversity Set (AID 1174).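 Also: MM1S multiple myeloma cell line; test concentration not given here.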 The note with it: higher = more signal, called active from +8 up or from −8 down.
The target of assay [4] is Dihydroorotate dehydrogenase (quinone), mitochondrial (Plasmodium falciparum (isolate 3D7)) (UniProt Q08210). Kind of assay: PfDHODH enzyme inhibitors, primary screen, biochemical, C-terminal His tag, absorbance 600 nm (AID 1175).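 Also: recombinant parasite enzyme with a five histidine tag at its C terminus; test concentration not given here.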 The settings on record: DCIP absorbance 600 nm, higher = more signal, called active from +8 up or from −8 down.
Sequence of Dihydroorotate dehydrogenase (quinone), mitochondrial (Plasmodium falciparum (isolate 3D7)) (Q08210 whole entry, looked up): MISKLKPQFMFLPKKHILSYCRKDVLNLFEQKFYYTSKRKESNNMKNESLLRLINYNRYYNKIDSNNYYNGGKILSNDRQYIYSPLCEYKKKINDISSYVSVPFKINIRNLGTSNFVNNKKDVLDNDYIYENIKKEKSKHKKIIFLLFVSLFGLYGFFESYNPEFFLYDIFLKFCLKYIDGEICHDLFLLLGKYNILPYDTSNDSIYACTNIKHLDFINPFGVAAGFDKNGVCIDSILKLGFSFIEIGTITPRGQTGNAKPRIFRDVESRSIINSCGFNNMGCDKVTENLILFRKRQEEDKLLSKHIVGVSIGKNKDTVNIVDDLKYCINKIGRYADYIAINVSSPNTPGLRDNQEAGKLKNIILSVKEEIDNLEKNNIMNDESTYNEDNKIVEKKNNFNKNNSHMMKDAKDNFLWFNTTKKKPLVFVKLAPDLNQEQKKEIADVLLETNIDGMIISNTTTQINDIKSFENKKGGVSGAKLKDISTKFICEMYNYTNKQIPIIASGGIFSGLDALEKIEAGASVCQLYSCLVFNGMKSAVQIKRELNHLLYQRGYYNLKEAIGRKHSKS
Assay [5] in a line: P. aeruginosa biofilm formation inhibitors, primary screen, strain PAO1, LB-PBS medium, absorbance 600 nm (AID 1176). Also: test concentration not given here. The settings on record: P. aeruginosa PAO1 growth/biofilm, A600, 12 h; higher = more signal.
Assay [6] is described as follows: S. cerevisiae RM11-1a growth modifiers, primary screen, strain RM11-1a, OD600, basal, 24 h (AID 1177).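 Also: cultures grown under basal conditions with no added stressor; test concentration not given here.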 The settings on record: OD600, 24 h, higher = more signal, called active from +8 up or from −8 down.
A short description of assay [7]: E. coli acrAB mutant growth effects, primary screen, E. coli filamentation inducers, strain DRC39, OD650, 24 h (AID 1178).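 Also: growth measured as culture turbidity by optical density at 650 nm; test concentration not given here.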 The settings on record: higher = more signal, called active from +8 up or from −8 down.
Assay [8] can be described thus: E. coli acrAB mutant growth effects, primary screen, E. coli filamentation inducers, strain DRC39, OD650, 48 h (AID 1179).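 Also: screen aims at cell division blockers that make cells filament.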 The settings on record: E. coli DRC39 delta-acrAB growth, higher = more signal, called active from +8 up or from −8 down.
The nature of assay [9]: RPMI8226 myeloma cell viability, profiling panel, resazurin fluorescence, basal, 24 h, PK04 Diversity Set (AID 1180).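 Also: RPMI8826 multiple myeloma cell line at 5000 cells per well; test concentration not given here.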 The settings on record: higher = more signal.
In assay [10] the target is E3 ubiquitin-protein ligase XIAP (Homo sapiens) (UniProt P98170). Kind of assay: XIAP binders, primary screen, biophysical, small-molecule microarray, fluorescence 635 nm (AID 1181).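 Also: score merges 667 nm emission and signal to noise over triplicate slides.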 The settings on record: small-molecule microarray binding, higher = more signal.
Sequence of E3 ubiquitin-protein ligase XIAP (Homo sapiens) (P98170 whole entry, looked up): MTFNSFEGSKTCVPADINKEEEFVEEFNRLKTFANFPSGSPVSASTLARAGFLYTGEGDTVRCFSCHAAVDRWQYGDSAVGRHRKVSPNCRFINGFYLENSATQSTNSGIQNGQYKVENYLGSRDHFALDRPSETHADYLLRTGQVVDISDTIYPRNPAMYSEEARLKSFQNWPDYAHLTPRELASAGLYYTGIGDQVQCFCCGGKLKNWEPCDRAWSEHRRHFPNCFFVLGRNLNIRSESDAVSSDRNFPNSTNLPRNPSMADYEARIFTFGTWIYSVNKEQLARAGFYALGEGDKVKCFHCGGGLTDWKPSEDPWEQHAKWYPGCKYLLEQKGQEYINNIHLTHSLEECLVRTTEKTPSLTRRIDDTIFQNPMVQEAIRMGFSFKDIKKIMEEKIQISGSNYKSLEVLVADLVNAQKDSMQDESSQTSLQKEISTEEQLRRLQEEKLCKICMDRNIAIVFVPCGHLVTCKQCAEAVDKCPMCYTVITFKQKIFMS

Take `COc1ccc(C(O)C2C=CC3C(=O)NC(=O)C3N2Nc2ccc(Cl)cc2Cl)c2ccccc12` (stereo not given): the z-score in [1] is -2.19; in [2] it was -9.94 (active); in assay [3], -0.423 (inactive); in assay [5] it was 1.28 (inactive); in [6] it was 0.361 (inactive); in assay [7], -0.0977 (inactive). In addition, the figures for the z-score in [8] and in [9] were -0.626 (inactive) and -1.09, respectively. Also, the composite z-score in [4] was 0.167 (inactive); in [10], -0.0118.
On to `COC(=O)[C@@]1(Cc2ccccc2)[C@H]2c3cc(C(=O)N4CCCC4)n(Cc4ccc(OC)c(OC)c4)c3C[C@H]2CN1C(=O)c1ccccc1`, for which the z-score in assay [1] was 0.181; in assay [2] it was 1.58 (inactive); in assay [3], -0.466 (inactive); in assay [5], 0.0944 (inactive); in [6] it was 1.72 (inactive); in [7] it was -0.372 (inactive). The results for the z-score in assay [8] and in [9] were 0.352 (inactive) and -0.172, respectively. In addition, the composite z-score was 0.263 (inactive) in [4] and 0.0589 in assay [10].
On to `COc1ccc([Si](C)(C)[C@H]2[C@H](CC(=O)N3CCC[C@H]3CO)O[C@@]3(C(=O)N(Cc4ccc(N5CCCCC5=O)cc4)c4ccccc43)[C@@H]2C)cc1`, for which the z-score in assay [1] was -0.369; in [2], -0.0356 (inactive); in assay [3] it was -0.563 (inactive); in [5], -0.012 (inactive); in assay [6] it was 1.57 (inactive); in [7] it was -0.18 (inactive). Besides, the results for the z-score in assay [8] and in assay [9] were -0.244 (inactive) and -0.171, respectively. Besides, the composite z-score in [4] was -2.66 (inactive); in [10], 0.197.
As for `CC(C)N1C(=O)C[C@@](C(=O)NCCN2CCOCC2)(c2ccc([N+](=O)[O-])cc2)[C@H]1c1ccc(CO)cc1`, the z-score is 1.68 in assay [1]; -1.39 (inactive) in [2]; 0.795 (inactive) in assay [3]; -0.838 (inactive) in assay [5]; -0.291 (inactive) in assay [6]; 0.0506 (inactive) in assay [7]. The z-score is 0.445 (inactive) in [8] and 1.23 in [9]. In addition, the composite z-score in assay [4] was -0.1 (inactive); in assay [10] it was -0.0747.
As to `COC(=O)C(CC#Cc1ccc2c(c1)[C@]1(C(=O)N2)[C@H](C(=O)NC[C@H](O)c2ccccc2)[C@H]2C(=O)O[C@H](c3ccccc3)[C@H](c3ccccc3)N2[C@@H]1c1ccccc1OCCO)C(=O)OC`, the z-score in assay [1] is 0.786; in assay [2], 1.42 (inactive); in assay [3], -7.38 (inactive); in assay [5] it was 1.7 (inactive); in assay [6] it was 1.6 (inactive); in assay [7], 0.0386 (inactive). The results for the z-score in assay [8] and in assay [9] were -0.477 (inactive) and -6.76, respectively. In addition, the composite z-score in [4] was -7.26 (inactive); in assay [10], -0.0629.
On to `O=C1O[C@@H](c2ccccc2)[C@@H](c2ccccc2)N2[C@@H](c3ccc(OCCO)cc3)[C@]3(C(=O)Nc4ccc(C#CC5(O)CCCCCC5)cc43)[C@@H](C(=O)O)[C@H]12`, for which the z-score in assay [1] is -0.253; in assay [2] it was -0.431 (inactive); in assay [3] it was 1.12 (inactive); in assay [5], 1.27 (inactive); in assay [6], 3.11 (inactive); in assay [7], 0.876 (inactive). Further, the figures for the z-score in assay [8] and in [9] were 1.06 (inactive) and -0.121, respectively. Further, the composite z-score in assay [4] was -2.17 (inactive); in [10], -0.148.
As to `CC(C)(C)OC(=O)CC[C@]1(C(=O)NCC(O)CO)N=C(c2ccc(OCCCO)cc2)O[C@H]1c1ccccc1N=[N+]=[N-]` (stereo not given in full), the z-score in [1] was -0.108; in [2] it was -0.66 (inactive); in assay [3] it was -1.58 (inactive); in assay [5] it was 0.948 (inactive); in assay [6] it was -0.134 (inactive); in [7], -0.0029 (inactive). Also, the z-score in assay [8] is 0.0611 (inactive); in [9], -0.288. Besides, the values for the composite z-score in assay [4] and in assay [10] were -0.955 (inactive) and -0.0018, respectively.
For `C=CC[C@]1(C(=O)NCC(O)CO)COC(c2ccc(OCCCO)cc2)=N1` (stereo not given in full), the z-score in assay [1] was -0.25; in [2], 0.369 (inactive); in [3], -0.772 (inactive); in assay [5], 2.29 (inactive); in assay [6], 1.33 (inactive); in assay [7], -0.34 (inactive). Also, the z-score in assay [8] was -0.471 (inactive); in [9], -0.412. Moreover, the composite z-score in assay [4] is 0.233 (inactive); in assay [10] it was -0.266.
On to `CCCCCCc1nc(-c2ccc(-c3ccc(Cl)c(Cl)c3)o2)cc2c1[Si](C(C)C)(C(C)C)OC2`, for which the z-score in [1] was 0.373; in [2], -7.31 (inactive); in [3], -0.273 (inactive); in assay [5] it was -0.558 (inactive); in assay [6], -0.878 (inactive); in assay [7], 0.522 (inactive). The z-score in assay [8] is 0.395 (inactive); in assay [9], -0.151. The figures for the composite z-score in assay [4] and in [10] were -1.97 (inactive) and -0.0233, respectively.
Take `Cc1ccc(N2C(=O)c3ccccc3[C@](C)(C(=O)NCCCN(C)C)[C@@H]2c2ccc(CO)cc2)nc1`: the z-score in assay [1] was 0.218; in [2] it was -0.742 (inactive); in assay [3] it was -0.296 (inactive); in assay [5] it was 0.084 (inactive); in assay [6], -0.764 (inactive); in [7] it was -0.0003 (inactive). In addition, the z-score in [8] was -0.575 (inactive); in assay [9], -0.0858. The composite z-score is 0.0135 (inactive) in [4] and -0.158 in [10].
Regarding `C[C@]1(C(=O)O)c2ccccc2C(=O)N(Cc2cc(F)cc(C(F)(F)F)c2)[C@H]1c1ccc(CO)cc1`, the z-score was 0.646 in assay [1]; -1.43 (inactive) in assay [2]; 0.449 (inactive) in [3]; 1.01 (inactive) in [5]; -1.33 (inactive) in [6]; 0.434 (inactive) in [7]. Besides, the z-score in assay [8] is -0.808 (inactive); in assay [9], 1.4. The results for the composite z-score in assay [4] and in assay [10] were -0.215 (inactive) and -0.167, respectively.
